According to PubChem BioAssay AID493034 (The Scripps Research Institute Molecular Screening Center, 2011):
Out of some 2,400 compounds screened, about 2,200 (92%) were called active. So high a share suggests a set chosen from earlier hits. The list shows a part of the results. A number with no mark means an inactive call.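 The calls were made as follows: active = mean inhibition over triplicate runs exceeds the cutoff derived for the earlier primary screen (cut at about 25% in these data); inactive = the rest.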

Each compound was assayed against Platelet-activating factor acetylhydrolase IB subunit alpha2 (Homo sapiens) (UniProt P68402) (assay: inhibition of human PAFAH1B2 catalytic subunit – biochemical, fluorescence polarization, FP-rhodamine probe, triplicate, confirmation (AID 493034;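 also: 0% = enzyme with DMSO and 100% = wells lacking PAFAH1B2 protein; inhibitors lower polarization by leaving the probe unbound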)). Conditions: recombinant PAFAH1B2, FP-rhodamine probe fluorescence polarization; at 3.39 µM; stronger effect = higher value.
Sequence of Platelet-activating factor acetylhydrolase IB subunit alpha2 (Homo sapiens) (P68402 whole entry, looked up): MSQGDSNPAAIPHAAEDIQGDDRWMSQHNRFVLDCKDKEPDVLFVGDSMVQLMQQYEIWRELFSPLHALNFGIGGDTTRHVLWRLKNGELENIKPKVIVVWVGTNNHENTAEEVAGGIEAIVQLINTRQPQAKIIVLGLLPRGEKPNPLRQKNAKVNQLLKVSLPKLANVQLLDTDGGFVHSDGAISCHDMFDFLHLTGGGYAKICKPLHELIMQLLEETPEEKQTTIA

SMILES | inhibition
Cc1ccc(C)c(NC(=O)CN(C)C(=O)c2ccc3[nH]c4c(c3c2)CC(C)CC4)c1 (stereo unspecified) | 29.8% (active)
CCOc1ccc(OCCSc2nc3ccccc3c(=O)[nH]2)cc1 | 3.03%
CC(NC(=O)CN(C)S(=O)(=O)c1cccc2nsnc12)c1ccccc1 (stereo unspecified) | 22.2%
O=C1NCCOC(=O)[C@H](Cc2ccc(F)cc2)C/C=C\C[C@H]1CC(=O)N(CCO)Cc1ccccc1 | 14.8%
CCCn1cnc2cc(NCc3ccc(Br)cc3)ccc21 | 33.7% (active)
N#Cc1c(NC(=O)C2CC=CCC2C(=O)O)sc2c1CCCCCC2 (stereo unspecified) | 41.1% (active)
C/C(CC(C)(C)C1CCCCC1)=N\NC(N)=S | 30.1% (active)
CC(C)(c1ccc(O)cc1)c1ccc(O)cc1 | 42.2% (active)
CCCCCCCCN1[C@@H](CC(=O)O)c2ccc(C(F)(F)F)cc2S1(=O)=O | 21.7%
O=C(O)CC/C(=C\c1ccc(N2CCOCC2)c([N+](=O)[O-])c1)c1nc2ccccc2s1 | 91.2% (active)
CCN(CC)S(=O)(=O)c1ccc(C(=O)NNC(=O)C2CCN(S(=O)(=O)c3ccc(Cl)cc3)CC2)cc1 | 37.9% (active)
O=C(O)c1ccc(NS(=O)(=O)c2ccc(Cl)c(Cl)c2)cc1O | 20.1%
Nc1nc(-c2ccc(F)cc2)cs1 | 55.6% (active)
O=C(COC(=O)C12CC3CC(CC(Br)(C3)C1)C2)NNC(=O)c1ccccc1 | 46.3% (active)
O=C(C[C@H]1C/C=C\C[C@@H](Cc2ccc(F)cc2)C(=O)OC[C@H]2CCCN2C1=O)N[C@@H](CO)Cc1ccccc1 | 35.2% (active)
CCC(Sc1nc(-c2cccc(OC)c2)c(C#N)c(=O)[nH]1)C(=O)Nc1nnc(C(C)C)s1 (stereo unspecified) | 34.6% (active)
CNC(=O)c1cc(C(=O)c2ccc(Cl)cc2)c(Br)[nH]1 | 14%
CCn1cnc2cc(NCc3ccc(Cl)cc3)ccc21 | 20.5%
CCCCOc1ccc(S(=O)(=O)NC(=O)NCc2ccc(OCCC)cc2)cc1 | 32.1% (active)
Cc1ccccc1C(=O)c1cccn1CC(=O)NCc1ccc(Cl)cc1 | 23.1%
CC1=C(C(=O)OCC(Br)(Br)Br)C(c2cccc([N+](=O)[O-])c2)NC(=O)N1CCCC(=O)O (stereo unspecified) | 90.6% (active)
CCOc1cc2[nH]c(=O)n(CCCC(=O)NCc3ccc(OC)cc3)c(=O)c2cc1OCC | 3.79%
O=C1OC[C@@H]2CCCN2C(=O)[C@@H](CC(=O)N(CCO)Cc2ccccc2)C/C=C\C[C@H]1Cc1ccc(F)cc1 | 29.1% (active)
CC(NC(=O)c1ccc([N+](=O)[O-])o1)C12CC3CC(CC(C3)C1)C2 (stereo unspecified) | 18%
Cc1ccc(S(=O)(=O)N2CCCCC2)cc1C(=O)OCC(=O)N1c2ccccc2NC(=O)C1(C)C | 23.6%
CC(C)(C)C1CCC2(CC1)C(C#N)=C(SCC(=O)Nc1ccccc1)NC(=O)C2C#N (stereo unspecified) | 55% (active)

SMILES | inhibition
Cc1nn(-c2ccccc2)c(Cl)c1CN(C(=O)CCl)c1ccc(Cl)cc1 | 21.7%
N=c1c(S(=O)(=O)c2ccc(Cl)cc2)cc2c(=O)n3ccccc3nc2n1CCN1CCOCC1 | 22.3%
COc1ccc(S(=O)(=O)Nc2ccc3c(c2)CC(=O)N([C@@H](C)CO)C[C@@H](C)[C@@H](CN(C)Cc2ccccc2)O3)cc1 | 26.1% (active)
O=C1C(=O)N2C(=C1C(=O)N1CCCCCC1)c1ccccc1CC21CCCC1 | 32.8% (active)
O=C(O)c1ccn2c(C(=O)c3ccc(Cl)cc3)c(-c3ccccc3)cc2c1 | 62.6% (active)
O=C(N/N=C/c1cc([N+](=O)[O-])ccc1O)Nc1ccccc1 | 16.1%
Cc1nc(N)nc(N)c1/C=C/C(C)(C)c1ccc(Cl)cc1 | 66.2% (active)
Cc1noc(NS(=O)(=O)c2ccc(NC(=O)CC34CC5CC(CC(Br)(C5)C3)C4)cc2)c1C | 30.9% (active)
Cn1c(COc2ccc(Cl)cc2)nnc1SCc1ncc(-c2ccccc2)o1 | 22.4%
CC1CCN(S(=O)(=O)c2ccc(N/N=C(/C#N)C(N)=O)cc2)CC1 | 27.9% (active)
O=C(O)CCn1cc(/C=C/C(=O)c2ccc(Cl)cc2)c(-c2cccc(Br)c2)n1 | 47.4% (active)
O=C(NNC(=O)C12CC3CC(CC(C3)C1)C2)c1cccc([N+](=O)[O-])c1 | 18.9%
N#Cc1ccc(S(=O)(=O)N2CCc3[nH]c4ccc(F)cc4c3C2)cc1 | 31.2% (active)
CC(/C=C1\SC(=S)N(NS(=O)(=O)c2ccccc2)C1=O)=C\c1ccccc1 | 39.6% (active)
CC1CC(C)CN(C(=O)Cc2c(C(=O)O)[nH]c3ccc(Cl)cc23)C1 (stereo unspecified) | 73.8% (active)
CC(Oc1ccc(Cl)cc1)C(=O)OCC(=O)Nc1ncc(Cl)cc1Cl (stereo unspecified) | 23.2%
O=C(NCc1ccc(Cl)cc1)C(=O)NCC1OCCN1S(=O)(=O)c1cc(F)ccc1F (stereo unspecified) | 20.3%
N#CC1=C(N)c2ccccc2CC12CCCCC2 | 17.4%
CC(C)C(C(=O)Nc1nccs1)c1ccc(Cl)cc1 (stereo unspecified) | 17.2%
C=CCO/N=C(\C)c1c(O)c(C)c(-c2ccccc2)n(-c2ccccc2)c1=O | 25.2% (active)
O=C(O)c1ccc(CSCc2ccccc2Cl)o1 | 14.4%
O=C(NCCc1ccc(Cl)cc1)c1ccc(=O)[nH]c1 | 19.5%
O=C(CNC(=O)OCc1ccccc1)Oc1cc2oc(=O)cc(-c3ccccc3)c2cc1Cl | 50.6% (active)
Cc1cc(C(C)(C)C)cc(S(=O)(=O)Nc2cccc(C(=O)O)c2)c1C | 23.3%
CC(C)(C)[C@H]1COC(=O)[C@@H](Cc2ccc(F)cc2)CC/C=C/C[C@@H](CC(=O)N[C@H](CO)Cc2ccccc2)C(=O)N1 | 26.6% (active)
